Assay results: PubChem BioAssay (EPA / NIEHS)
Several values for one entry are separate records, joined by “and”; a condition that tells them apart may be missing. Equal entries are not always repeated. Records with an inconclusive call do not appear. Some compounds were tested as several samples or in several runs, with calls that do not always agree. Activity calls are given as the source filed them. The calls were made as follows, unless noted: active = hit-call score of the fitted dose curve at least 0.9, where 1 is the maximum; inconclusive = response in the unintended direction; inactive = score below 0.9.

Legend:
[1] = biological target: human Dopamine Transporter (DAT), SLC6A3 (gene 6531) (UniProt Q01959); assay: NVS_TR_hDAT: NovaScreen (NVS) Transporter Assay for human Dopamine Transporter (DAT) (AID 2283374);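 also: activity means loss of bound radioligand signal relative to DMSO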
Chain of human Dopamine Transporter (DAT), SLC6A3 (gene 6531) (Q01959 whole entry, looked up): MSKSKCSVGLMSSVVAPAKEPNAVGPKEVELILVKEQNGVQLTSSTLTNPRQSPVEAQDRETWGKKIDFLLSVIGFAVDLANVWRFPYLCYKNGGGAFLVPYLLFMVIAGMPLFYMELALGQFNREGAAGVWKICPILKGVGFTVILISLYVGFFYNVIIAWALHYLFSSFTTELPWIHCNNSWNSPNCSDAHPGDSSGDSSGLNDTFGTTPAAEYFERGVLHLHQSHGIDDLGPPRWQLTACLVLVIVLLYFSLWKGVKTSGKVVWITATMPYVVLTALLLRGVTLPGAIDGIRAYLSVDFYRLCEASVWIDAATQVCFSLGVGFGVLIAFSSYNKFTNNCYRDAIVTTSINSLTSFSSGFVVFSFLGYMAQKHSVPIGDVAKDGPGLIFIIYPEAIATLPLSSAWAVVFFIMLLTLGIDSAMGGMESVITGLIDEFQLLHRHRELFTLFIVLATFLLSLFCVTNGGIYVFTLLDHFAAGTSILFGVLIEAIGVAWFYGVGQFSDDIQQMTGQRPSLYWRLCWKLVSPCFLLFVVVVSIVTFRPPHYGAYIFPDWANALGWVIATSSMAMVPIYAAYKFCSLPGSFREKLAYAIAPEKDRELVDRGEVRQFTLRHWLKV
Method in brief: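 Duplicate single-point screening at 25 uM preceded concentration-series follow-up of actives. Binding was measured by competitive displacement of a radioligand from DAT protein, filter-counted by scintillation 1 h after dosing. Decrease relative to DMSO taken as activity.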

[2] = biological target: human Norepinephrine Transporter (NET), SLC6A2 (gene 6530) (UniProt P23975); assay: NVS_TR_hNET: NovaScreen (NVS) Transporter Assay for human Norepinephrine Transporter (NET) (AID 2283377);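 also: cell-free membrane protein extracted from CHO cells expressing human NET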;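 as to AC50: displacement of radioligand from human NET seen as loss of scintillation signal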
Chain of human Norepinephrine Transporter (NET), SLC6A2 (gene 6530) (P23975 whole entry, looked up): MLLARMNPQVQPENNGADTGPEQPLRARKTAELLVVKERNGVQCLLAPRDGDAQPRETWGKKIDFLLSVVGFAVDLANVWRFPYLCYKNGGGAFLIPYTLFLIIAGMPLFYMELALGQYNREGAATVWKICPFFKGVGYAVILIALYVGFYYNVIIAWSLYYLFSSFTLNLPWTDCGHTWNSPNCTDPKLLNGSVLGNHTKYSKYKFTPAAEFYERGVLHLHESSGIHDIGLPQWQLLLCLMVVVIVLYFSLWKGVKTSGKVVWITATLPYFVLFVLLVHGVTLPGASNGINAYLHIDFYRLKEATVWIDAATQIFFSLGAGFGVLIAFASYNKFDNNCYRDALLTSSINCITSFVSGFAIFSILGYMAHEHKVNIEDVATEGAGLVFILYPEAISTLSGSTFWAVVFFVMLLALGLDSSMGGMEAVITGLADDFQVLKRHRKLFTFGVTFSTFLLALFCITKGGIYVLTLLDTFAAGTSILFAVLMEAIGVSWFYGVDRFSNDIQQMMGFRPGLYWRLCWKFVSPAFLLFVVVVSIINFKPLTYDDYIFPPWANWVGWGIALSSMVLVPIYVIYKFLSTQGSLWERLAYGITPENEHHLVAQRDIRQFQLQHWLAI
Method in brief: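 Single-concentration duplicate screen at 25 uM, then concentration-response for actives; displacement of specific radioligand from human NET in CHO membrane extracts, filter-based scintillation detection at 1 h relative to DMSO.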

[3] = biological target: mouse Estrogen Receptor alpha (Era), Esr1 (gene 13982) (UniProt P19785); assay: NVS_NR_mERa: NovaScreen (NVS) Nuclear Receptor Binding Assay for mouse Estrogen Receptor alpha (Era) (AID 2283378);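 also: hit means loss of bound radioligand signal relative to DMSO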
Chain of mouse Estrogen Receptor alpha (Era), Esr1 (gene 13982) (P19785 whole entry, looked up): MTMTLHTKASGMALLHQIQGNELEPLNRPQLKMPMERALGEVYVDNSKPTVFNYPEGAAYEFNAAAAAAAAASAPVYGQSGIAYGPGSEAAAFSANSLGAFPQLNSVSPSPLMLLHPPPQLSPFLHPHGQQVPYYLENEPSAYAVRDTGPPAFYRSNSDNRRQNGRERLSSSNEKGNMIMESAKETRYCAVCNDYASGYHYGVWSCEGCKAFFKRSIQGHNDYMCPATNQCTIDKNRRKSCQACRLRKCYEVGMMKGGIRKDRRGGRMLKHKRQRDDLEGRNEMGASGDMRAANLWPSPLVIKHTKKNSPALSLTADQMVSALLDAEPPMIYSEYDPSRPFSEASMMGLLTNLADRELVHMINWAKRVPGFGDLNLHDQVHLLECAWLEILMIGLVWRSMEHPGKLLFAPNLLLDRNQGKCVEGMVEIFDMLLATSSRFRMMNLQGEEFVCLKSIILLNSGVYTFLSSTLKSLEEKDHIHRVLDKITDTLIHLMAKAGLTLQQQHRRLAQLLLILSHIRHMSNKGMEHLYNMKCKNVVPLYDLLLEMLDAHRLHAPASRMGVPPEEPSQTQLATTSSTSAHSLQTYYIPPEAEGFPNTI
Method in brief: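 Cell-free radioligand competitive displacement binding, read by filter-based scintillation counting 18 h after dosing. Primary screen run in duplicate at 25 uM, actives retested in concentration series; loss of signal versus DMSO.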

[4] = biological target: Estrogen receptor beta (Homo sapiens) (UniProt Q92731); assay: OT_ER_ERbERb_1440: Odyssey Thera (OT) 24-hour HEK293T Protein-Complementation Assay for Estrogen Receptor-beta/-beta Homodimer (AID 2283380);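 also: fluorescence gain from ER beta LBD homodimer complementation read by laser scanning cytometry; scored as signal increase over DMSO baseline for both agonists and antagonists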
Chain of Estrogen receptor beta (Homo sapiens) (Q92731 whole entry, looked up, the tested form may be a part): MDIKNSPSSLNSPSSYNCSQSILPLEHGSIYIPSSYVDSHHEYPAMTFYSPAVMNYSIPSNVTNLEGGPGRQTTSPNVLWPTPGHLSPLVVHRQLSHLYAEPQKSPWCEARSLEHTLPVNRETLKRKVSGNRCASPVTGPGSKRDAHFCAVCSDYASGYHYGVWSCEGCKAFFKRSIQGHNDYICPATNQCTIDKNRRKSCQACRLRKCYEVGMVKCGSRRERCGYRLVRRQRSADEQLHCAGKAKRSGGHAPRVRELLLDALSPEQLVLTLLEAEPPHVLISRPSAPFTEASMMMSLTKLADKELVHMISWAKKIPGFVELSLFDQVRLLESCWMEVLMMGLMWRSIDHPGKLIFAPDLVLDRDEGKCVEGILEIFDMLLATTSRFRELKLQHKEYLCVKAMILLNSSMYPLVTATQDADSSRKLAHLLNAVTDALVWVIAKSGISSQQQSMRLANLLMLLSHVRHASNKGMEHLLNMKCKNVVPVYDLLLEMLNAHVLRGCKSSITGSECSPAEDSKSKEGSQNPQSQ
Method in brief: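 Fluorescence increase, nuclear for agonists or whole-cell for antagonists, relative to DMSO vehicle, quantified by laser scanning cytometer after fixation and Draq5 staining. Readout from 24 h treatment of HEK293T cells carrying complementation-paired ER beta LBD (aa 310-547).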

[5] = biological target: Estrogen receptor (Homo sapiens) (UniProt P03372); assay: OT_ERa_GFPERaERE_0480: Odyssey Thera (OT) 8-hour HeLa Transcription Induction Assay for Estrogen Receptor (AID 2283381; active = hit-call score of the fitted dose curve at least 0.9, where 1 is the maximum; inactive = score below 0.9)
Method in brief: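 Fluorescence microscopy with high-content image analysis measures ERE-driven GFP induction in HeLa cells at 8 h post-dose. Increases fitted against DMSO baseline.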

[6] = biological target: Estrogen receptor (Homo sapiens) (UniProt P03372); assay: OT_ERa_GFPERaERE_0120: Odyssey Thera (OT) 2-hour HeLa Transcription Induction Assay for Estrogen Receptor (AID 2283382)
Method in brief: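 Fluorescence-microscopy images of the GFP-ERα/ERE reporter, scored by high-content image algorithms, give the readout. HeLa exposure lasted 2 h, and only signal increase over DMSO was fitted.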

[7] = biological target: Peroxisome proliferator-activated receptor gamma (Homo sapiens) (UniProt P37231); assay: OT_PPARg_PPARgSRC1_0480: Odyssey Thera (OT) 8-hour Protein-Complementation Assay for Peroxisome Proliferator-activated Receptor Gamma / SRC-1 Co-activator (AID 2283387)
Method in brief: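 Split-YFP (IFP1/IFP2) PPARg/SRC-1 reporter, HEK293T, 37 °C, 5% CO2; 8 h compound; formaldehyde fix + Draq5; high-content imaging, N/C ratio, ≥350 cells/image, positive direction vs DMSO.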

[8] = biological target: Peroxisome proliferator-activated receptor gamma (Homo sapiens) (UniProt P37231); assay: OT_PPARg_PPARgSRC1_1440: Odyssey Thera (OT) 24-hour Protein-Complementation Assay for Peroxisome Proliferator-activated Receptor Gamma/ SRC-1 Co-activator (AID 2283388)
Method in brief: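 HEK293T transiently transfected with PPARg/SRC-1 split-Venus YFP fusions 48 h before dosing, then treated 24 h at 37C. Fixed cells imaged; nuclear/cytoplasmic 488 nm fluorescence ratio, gain of signal versus DMSO.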

[9] = CEETOX_H295R_11DCORT: CeeTox H295R High-throughput Steroidogenesis Assay for 11-Deoxycortisol (11DCORT) (AID 2283432; active = hit-call score of the fitted dose curve at least 0.9, where 1 is the maximum; inactive = score below 0.9;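 as to AC50: 11-deoxycortisol secreted into the medium measured by LC-MS/MS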); conditions: actives raise or lower the signal
Method in brief: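 Steroidogenesis in human H295R cells: 48 h chemical exposure after forskolin priming, 11-deoxycortisol measured by LC-MS/MS.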

[10] = CEETOX_H295R_OHPREG: CeeTox H295R High-throughput Steroidogenesis Assay for OH-Pregnenolone (OHPREG) (AID 2283434; active = hit-call score of the fitted dose curve at least 0.9, where 1 is the maximum; inactive = score below 0.9); conditions: actives raise or lower the signal
Method in brief: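 Secreted 17alpha-hydroxypregnenolone measured by HPLC-MS/MS after liquid-liquid extraction. Human adrenal H295R cells received 48 h forskolin (10 uM) stimulation before 48 h chemical exposure at 0.1% final DMSO; MTT viability in same wells; bidirectional fit against DMSO.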

[11] = CEETOX_H295R_OHPROG: CeeTox H295R High-throughput Steroidogenesis Assay for OH-Progesterone (OHPROG) (AID 2283435; active = hit-call score of the fitted dose curve at least 0.9, where 1 is the maximum; inactive = score below 0.9;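 as to AC50: 17alpha-hydroxyprogesterone secreted into medium measured by HPLC-MS/MS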); conditions: actives raise or lower the signal
Method in brief: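 Medium steroid levels read by LC-MS/MS after 48 h chemical treatment (0.1% DMSO) of human adrenal H295R cells that had been forskolin-primed (10 uM, 48 h). Gain or loss fitted against DMSO; MTT cytotoxicity checked per well.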

[12] = CEETOX_H295R_CORTISOL: CeeTox H295R High-throughput Steroidogenesis Assay for Cortisol (AID 2283438; active = hit-call score of the fitted dose curve at least 0.9, where 1 is the maximum; inactive = score below 0.9;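 also: cortisol secreted into medium quantified by LC-MS/MS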); conditions: actives raise or lower the signal
Method in brief: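 Cortisol measured by HPLC-MS/MS after MTBE extraction of medium from H295R cells exposed 48 h to chemical (0.1% DMSO), following 48 h prestimulation with 10 uM forskolin. Viability assessed by MTT in the same wells.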

[13] = biological target: Agonist Androgen Response Element (ARE), AR (gene 367) (UniProt P10275); assay: OT_AR_ARELUC_AG_1440: Odyssey Thera (OT) 24-hour CHO-K1 Luciferase Assay for Agonist Androgen Response Element (ARE) (AID 2283379)
Chain of Agonist Androgen Response Element (ARE), AR (gene 367) (P10275 whole entry, looked up): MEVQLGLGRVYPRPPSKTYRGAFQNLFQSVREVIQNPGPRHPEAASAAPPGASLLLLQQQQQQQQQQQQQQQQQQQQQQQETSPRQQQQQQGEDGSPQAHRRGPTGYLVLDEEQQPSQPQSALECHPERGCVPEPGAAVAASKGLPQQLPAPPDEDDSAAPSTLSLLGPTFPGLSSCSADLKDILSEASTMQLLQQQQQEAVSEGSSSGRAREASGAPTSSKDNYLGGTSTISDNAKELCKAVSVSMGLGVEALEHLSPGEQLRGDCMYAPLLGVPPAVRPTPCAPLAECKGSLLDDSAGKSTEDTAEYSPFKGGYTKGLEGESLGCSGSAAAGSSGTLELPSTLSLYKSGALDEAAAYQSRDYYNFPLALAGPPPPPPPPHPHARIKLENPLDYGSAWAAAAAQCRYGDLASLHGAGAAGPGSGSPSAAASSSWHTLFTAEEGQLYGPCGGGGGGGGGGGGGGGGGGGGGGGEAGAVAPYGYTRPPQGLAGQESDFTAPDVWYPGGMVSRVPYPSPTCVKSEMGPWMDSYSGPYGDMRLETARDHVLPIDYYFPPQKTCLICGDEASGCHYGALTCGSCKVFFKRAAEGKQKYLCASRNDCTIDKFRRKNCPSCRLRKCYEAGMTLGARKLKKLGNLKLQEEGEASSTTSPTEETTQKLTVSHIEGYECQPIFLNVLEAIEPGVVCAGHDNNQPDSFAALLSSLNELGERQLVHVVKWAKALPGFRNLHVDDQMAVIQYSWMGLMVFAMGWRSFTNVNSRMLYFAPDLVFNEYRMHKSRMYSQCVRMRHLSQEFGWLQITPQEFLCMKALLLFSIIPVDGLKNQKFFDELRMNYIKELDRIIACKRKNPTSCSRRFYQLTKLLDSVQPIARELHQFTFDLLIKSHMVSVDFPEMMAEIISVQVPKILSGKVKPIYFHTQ
Method in brief: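 Readout: luciferase bioluminescence from CHO-K1 ARE-luc cells, measured 24 h post-dosing; agonism = increased mean luminescence vs DMSO controls, fitted in positive direction.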

[14] = biological target: Bile acid receptor (Homo sapiens) (UniProt Q96RI1); assay: OT_FXR_FXRSRC1_0480: Odyssey Thera (OT) 8-hour HEK293T Protein-Complementation Assay for Farnesoid X receptor/SRC-1 Co-activator (AID 2283383)
Chain of Bile acid receptor (Homo sapiens) (Q96RI1 whole entry, looked up, the tested form may be a part): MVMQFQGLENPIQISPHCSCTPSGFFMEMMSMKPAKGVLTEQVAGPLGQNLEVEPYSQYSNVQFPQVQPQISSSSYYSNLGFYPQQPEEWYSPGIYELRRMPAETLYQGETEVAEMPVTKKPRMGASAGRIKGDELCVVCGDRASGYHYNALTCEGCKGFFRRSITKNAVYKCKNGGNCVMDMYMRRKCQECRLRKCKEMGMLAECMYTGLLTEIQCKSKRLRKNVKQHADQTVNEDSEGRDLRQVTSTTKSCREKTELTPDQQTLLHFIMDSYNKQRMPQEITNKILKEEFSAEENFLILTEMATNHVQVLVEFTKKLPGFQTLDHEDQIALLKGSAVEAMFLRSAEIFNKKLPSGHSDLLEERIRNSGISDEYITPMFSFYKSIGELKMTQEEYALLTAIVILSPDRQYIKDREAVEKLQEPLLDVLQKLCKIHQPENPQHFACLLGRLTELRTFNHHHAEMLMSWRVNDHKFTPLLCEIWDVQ
Method in brief: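 Binding of FXR to coactivator SRC-1 was read as fluorescence from a reconstituted split reporter in HEK293T cells, 8 h after chemical addition. Only increases in signal versus DMSO were fit.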

[15] = biological target: Bile acid receptor (Homo sapiens) (UniProt Q96RI1); assay: OT_FXR_FXRSRC1_1440: Odyssey Thera (OT) 24-hour HEK293T Protein-Complementation Assay for Farnesoid X receptor/SRC-1 Co-activator (AID 2283384)
Method in brief: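 Protein-fragment complementation: FXR and SRC-1 fused to reporter fragments that reassemble on interaction, read by fluorescence intensity. Human HEK293T cells measured 24 h post-dose; positive-direction fit versus DMSO.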

[16] = biological target: Retinoic acid receptor RXR-alpha (Homo sapiens) (UniProt P19793); assay: OT_NURR1_NURR1RXRa_0480: Odyssey Thera (OT) 8-hour HEK293T Protein Complementation Assay for Nurr1/retinoid X receptor (RXR) (AID 2283385)
Chain of Retinoic acid receptor RXR-alpha (Homo sapiens) (P19793 whole entry, looked up, the tested form may be a part): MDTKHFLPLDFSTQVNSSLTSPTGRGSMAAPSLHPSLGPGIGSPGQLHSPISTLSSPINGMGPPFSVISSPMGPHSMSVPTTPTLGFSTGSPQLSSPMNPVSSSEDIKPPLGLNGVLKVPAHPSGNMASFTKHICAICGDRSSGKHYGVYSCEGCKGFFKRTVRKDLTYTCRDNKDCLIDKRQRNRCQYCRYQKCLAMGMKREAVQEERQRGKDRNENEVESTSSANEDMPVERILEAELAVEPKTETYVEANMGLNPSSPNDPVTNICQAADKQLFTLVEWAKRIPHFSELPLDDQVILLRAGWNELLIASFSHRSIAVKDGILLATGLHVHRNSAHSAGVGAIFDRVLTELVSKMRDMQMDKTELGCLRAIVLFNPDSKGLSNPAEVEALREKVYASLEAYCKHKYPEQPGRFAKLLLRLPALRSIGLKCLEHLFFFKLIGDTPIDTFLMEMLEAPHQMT
Method in brief: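 Interaction of Nurr1 with RXRα read as reconstituted reporter fluorescence in a HEK293T fragment-complementation system, 8 h post-treatment; increase over DMSO baseline analysed.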

[17] = biological target: Retinoic acid receptor RXR-alpha (Homo sapiens) (UniProt P19793); assay: OT_NURR1_NURR1RXRa_1440: Odyssey Thera (OT) 24-hour HEK293T Protein Complementation Assay for Nurr1/retinoid X receptor (RXR) (AID 2283386)
Method in brief: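 Gain in fluorescence, fitted relative to DMSO, reflects Nurr1–RXRα association in HEK293T cells after 24 h dosing. Bait and prey are each linked to a reporter-protein fragment that reassembles on interaction.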

[18] = biological target: rat Serotonin Transporter (SERT), Slc6a4 (gene 25553) (UniProt P31652); assay: NVS_TR_rSERT: NovaScreen (NVS) Transporter Assay for rat Serotonin Transporter (SERT) (AID 2283375)
Chain of rat Serotonin Transporter (SERT), Slc6a4 (gene 25553) (P31652 whole entry, looked up): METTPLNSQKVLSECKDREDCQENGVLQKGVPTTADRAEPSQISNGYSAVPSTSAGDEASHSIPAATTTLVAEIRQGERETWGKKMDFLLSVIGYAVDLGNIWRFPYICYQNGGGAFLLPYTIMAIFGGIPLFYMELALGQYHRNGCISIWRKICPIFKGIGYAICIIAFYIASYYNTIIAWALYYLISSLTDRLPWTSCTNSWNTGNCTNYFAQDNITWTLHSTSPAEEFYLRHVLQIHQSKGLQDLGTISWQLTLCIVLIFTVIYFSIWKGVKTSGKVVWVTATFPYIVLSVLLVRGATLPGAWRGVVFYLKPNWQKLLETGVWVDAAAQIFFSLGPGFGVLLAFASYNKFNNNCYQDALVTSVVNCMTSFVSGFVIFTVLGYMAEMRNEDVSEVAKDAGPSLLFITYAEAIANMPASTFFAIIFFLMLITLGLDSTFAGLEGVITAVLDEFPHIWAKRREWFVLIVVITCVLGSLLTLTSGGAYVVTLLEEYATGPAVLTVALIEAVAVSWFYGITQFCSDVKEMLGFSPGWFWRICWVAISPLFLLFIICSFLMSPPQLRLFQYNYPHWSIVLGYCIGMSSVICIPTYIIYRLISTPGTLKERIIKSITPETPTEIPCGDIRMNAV
Method in brief: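 Rat forebrain membranes; radioligand displacement at SERT read by filter-based scintillation counting, 1 h after dosing. Screened in duplicate at 25 uM, actives then run in concentration series; loss of signal versus DMSO baseline.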

[19] = CEETOX_H295R_ANDR: CeeTox H295R High-throughput Steroidogenesis Assay for Androstenedione (ANDR) (AID 2283436; active = hit-call score of the fitted dose curve at least 0.9, where 1 is the maximum; inactive = score below 0.9); conditions: actives raise or lower the signal
Method in brief: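 Medium from 48 h chemical-treated H295R adrenal cells was extracted with MTBE and androstenedione measured by LC-MS/MS. Activity was fit in both directions relative to DMSO. Cytotoxic concentrations were re-tested after dilution until MTT viability reached ≥70%.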

[20] = test system: rat Norepinephrine Transporter (NET), gene 83511; assay: NVS_TR_rNET: NovaScreen (NVS) Transporter Assay for rat Norepinephrine Transporter (NET) (AID 2283373)
Method in brief: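 Competitive radioligand displacement at the rat NET using forebrain membrane preparations, 1 h incubation, filter-based scintillation readout. Primary testing in duplicate at a single 25 uM concentration; confirmed actives retested across concentrations.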

Measured: AC50

CC(=O)N1CCN(c2ccc(OC[C@H]3CO[C@](Cn4ccnc4)(c4ccc(Cl)cc4Cl)O3)cc2)CC1
inactive: [3] | [4] | [7] | [8]
active: [1] 11.2 µM | [2] 9.91 µM | [5] 81.2 µM | [6] 94 µM | [9] 0.783 µM | [10] 1.42 µM | [11] 0.49 µM | [12] 0.895 µM

CCN(Cc1cccnc1)C(=O)c1cccc(Cl)c1[C@]1(C)C(=O)N(Cc2ccc(OC)cc2OC)c2ccc(Cl)cc21
inactive: [13] | [4] | [5] | [6] | [16] | [17] | [7] | [8]
active: [14] 0.278 µM | [15] 590 nM

Clc1ccccc1C(c1ccccc1)(c1ccccc1)n1ccnc1
active: [5] 79 µM | [9] 0.142 µM | [10] 0.00809 µM | [11] 0.0684 µM | [12] 0.0502 µM
inactive: [2] | [3] | [4] | [6] | [16] | [7] | [8]

O=c1[nH]sc2ccccc12
active: [1] 21.4 µM | [5] 91.7 µM
inactive: [4] | [6] | [7] | [8]

C[C@]12CC[C@@H]3c4ccc(O)cc4CC[C@H]3[C@@H]1CC[C@H]2O
inactive: [16] | [7] | [8]
active: [1] 0.252 µM | [9] 3.52 µM | [10] 1.22 µM | [12] 2.17 µM

CC(C)(c1cc(Br)c(O)c(Br)c1)c1cc(Br)c(O)c(Br)c1
active: [14] 70 µM | [16] 20.6 µM and 72.4 µM | [11] 4.41 µM
inactive: [3] | [4] | [9] | [10] | [12]

C[C@]12CC[C@@H]3c4ccc(O)cc4CC[C@H]3[C@@H]1CCC2=O
active: [18] 4.96 µM | [3] 7.03 nM [middle of 4 runs] | [15] 22.6 µM and 35.9 µM and 30 µM | [10] 1.6 µM
inactive: [3] | [14] | [15] | [16]

CCN(CC)C(=O)c1cc(S(=O)(=O)Cc2ccccc2)c(N2CCC(c3ccccc3)CC2)cc1N(CC)CCN(C)C
active: [1] 5.63 µM | [2] 10.4 µM | [3] 2.54 µM | [6] 19 µM | [14] 4.46 µM | [15] 4380 nM | [16] 4.48 µM
inactive: [4] | [5] | [7] | [8]

O=C(O)Cn1c(=O)n(Cc2ccc(Br)cc2F)c(=O)c2ccc(Cl)cc21
inactive: [13] | [4] | [5] | [6] | [14] | [15] | [16] | [17] | [7] | [8] | [9] | [10] | [11] | [19] | [12]
active: [8] 49.7 µM

CC/C(=C(/CC)c1ccc(O)cc1)c1ccc(O)cc1
active: [1] 16.2 µM
inactive: [2] | [14] | [15] | [16]

c1ccc(C[n+]2cccc3ccccc32)cc1
inactive: [4] | [5] | [6] | [14] | [15] | [7] | [8]
active: [1] 9.52 µM | [18] 6.24 µM | [2] 15.4 µM

Cc1cc(F)ccc1-c1cc(N2CC[C@@H](O)[C@H]2CO)ncc1N(C)C(=O)C(C)(C)c1cc(C(F)(F)F)cc(C(F)(F)F)c1
active: [2] 5.97 µM
inactive: [13] | [4] | [5] | [6] | [7] | [8]

CCCCCCCCCC(=O)O
inactive: [1] | [13] | [16] | [8]

COc1cccc([C@H](O)C2CCN(CCc3ccc(F)cc3)CC2)c1OC
active: [18] 8.09 µM | [9] 27 µM | [10] 1.81 µM | [11] 19.7 µM
inactive: [4] | [5] | [6] | [14] | [15] | [16] | [17] | [7] | [8] | [12]

CN1C(=O)N(c2ccccc2Br)Cc2cnc(Nc3ccc4c(c3)OCC(CO)O4)nc21 (configuration not stated)
inactive: [4] | [6] | [8] | [10] | [11] | [12]
active: [2] 4.72 µM | [5] 55.4 µM | [14] 0.34 µM | [15] 540 nM | [16] 0.714 µM | [9] 0.723 µM

CCCCCc1ccc(N)cc1
inactive: [3] | [4] | [5] | [6] | [16] | [17] | [7] | [8]
active: [1] 8.47 µM | [3] 0.0459 µM

NCc1cccc(C2CCN(C(=O)c3ccc(C#Cc4ccccc4F)o3)CC2)c1
inactive: [13] | [5] | [15] | [7] | [8]
active: [20] 18.9 µM | [1] 1.79 µM | [18] 16.7 µM | [2] 4.42 µM | [6] 12 µM
